Active and inactive are the calls of the source. Unless noted, calls follow the shape of the dose curve; as a rule, active = well fitted curve in the direction sought with a large enough effect in the repeat runs; inconclusive = weak or mixed curves; inactive = no such curve, though single readings can be large; an effect the other way counts as inactive or inconclusive.
Experiments:
[1] = qHTS assay to identify small molecule antagonists of the thyroid receptor (TR) signaling pathway - cell viability counter screen (AID 743064); also: nearly all actives have a fitted effect of over 50% in size; also: potency is read from the fitted curve at half-maximal effect
In short: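 Same-well viability check: GH3.TRE-Luc cells stimulated with 1 nM T3 alongside test compound for 23.5 h, followed by CellTiter-Fluor fluorescence.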

[2] = qHTS assay to identify small molecule antagonists of the thyroid receptor (TR) signaling pathway (AID 743065); also: nearly all actives have a fitted effect of over 55% in size; also: potency is read from the fitted curve at half-maximal effect
In short: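 Antagonism measured as loss of luciferase signal in GH3 cells stably carrying a TRE-luciferase reporter, co-treated with compound and T3 (1 nM final) for 23.5 h at 37 C. Viability was read in the same well by CellTiter-Fluor.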

[3] = system: thyroid hormone receptor (rat, GH3 cells); experiment: qHTS assay to identify small molecule agonists of the thyroid receptor (TR) signaling pathway (AID 743066; calls by dose curve)
[4] = biological target: Estrogen receptor (Homo sapiens) (UniProt P03372); experiment: qHTS assay to identify small molecule antagonists of the estrogen receptor alpha (ER-alpha) signaling pathway (AID 743069; active = well fitted curve in the direction sought with a large enough effect in the signal ratio in the repeat runs, not every such curve was filed as active; inconclusive = weak or mixed curves, or effect the other way; inactive = no such curve, though single readings can be large or run the other way; the % refers to the signal ratio; also: potency is read from the fitted curve at half-maximal effect)
In short: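 Compound effects are measured against 17beta-estradiol stimulation in HEK293 cells with a UAS-controlled beta-lactamase reporter for ER-alpha. Exposure lasts 18 hr at 37C; LiveBLAzer B/G FRET substrate follows for 2 hr at room temperature.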

[5] = qHTS assay to identify small molecule antagonists of the estrogen receptor alpha (ER-alpha) signaling pathway - cell viability counter screen (AID 743074; calls by dose curve;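 also: HEK293 cells carrying ER-alpha-UAS-bla reporter stimulated with 17beta-estradiol; nearly all actives have a fitted effect of over 45% in size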)
[6] = biological target: Estrogen receptor (Homo sapiens) (UniProt P03372); experiment: qHTS assay to identify small molecule agonists of the estrogen receptor alpha (ER-alpha) signaling pathway (AID 743075; calls by dose curve; also: potency is read from the fitted curve at half-maximal effect)
[7] = biological target: Estrogen receptor (Homo sapiens) (UniProt P03372); experiment: qHTS assay to identify small molecule agonists of the estrogen receptor alpha (ER-alpha) signaling pathway using the BG1 cell line (AID 743079); details: BG1Luc4E2 cells, ERE-luciferase agonist, 22 h; activation: at 70.3 µM (top of the series); also: nearly all actives have a fitted effect of over 20% in size; also: potency is read from the fitted curve at half-maximal effect
[8] = qHTS assay to identify small molecule antagonists of the estrogen receptor alpha (ER-alpha) signaling pathway using the BG1 cell line - cell viability counter screen (AID 743081);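 also: compound given together with 17beta-estradiol as the ER stimulus; nearly all actives have a fitted effect of over 45% in size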
Aromatase (Homo sapiens) = Aromatase (Homo sapiens) (UniProt P11511); experiment: qHTS assay to identify aromatase inhibitors (AID 743083); also: nearly all actives have a fitted effect of over 55% in size
[9] = qHTS assay to identify aromatase inhibitors - cell viability counter screen (AID 743084);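 also: cells stimulated with testosterone during compound exposure; nearly all actives have a fitted effect of over 55% in size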; also: potency is read from the fitted curve at half-maximal effect
[10] = biological target: Aryl hydrocarbon receptor (Homo sapiens) (UniProt P35869); experiment: qHTS assay to identify small molecule that activate the aryl hydrocarbon receptor (AhR) signaling pathway (AID 743085); also: nearly all actives have a fitted effect of over 15% in size; also: potency is read from the fitted curve at half-maximal effect;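 as to activation: HG2L7.5c1 human HepG2 liver cells with stably integrated DRE-driven firefly reporter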
In short: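 Reporter assay in engineered HepG2 line HG2L7.5c1, whose plasmid carries twenty dioxin responsive elements upstream of firefly luciferase. Treatment lasted 24 h at 37C; ONE-Glo luminescence gauged induction.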

[11] = biological target: Peroxisome proliferator-activated receptor gamma (Homo sapiens) (UniProt P37231); experiment: qHTS assay to identify small molecule agonists of the peroxisome proliferator-activated receptor gamma (PPARg) signaling pathway (AID 743094; active = well fitted activation curve with a large enough effect in the signal ratio in the repeat runs, not every such curve was filed as active; inconclusive = weak or mixed curves, or effect the other way; inactive = no such curve, though single readings can be large or run the other way; the % refers to the signal ratio)
In short: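 Stably transfected HEK293H cells (GeneBLAzer PPARg UAS-bla) were incubated with test substances for 17 h at 37C after a 5 h pre-incubation; beta-lactamase activity was then detected by FRET substrate fluorescence.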

[12] = qHTS assay to identify small molecule phospholipidosis (PLD) inducers (AID 1259344; active = well fitted curve in the direction sought with a large enough effect; inconclusive = small, poorly fitted or top-dose-only effect, or another doubt; inactive = no such curve, though single readings can be large; an effect the other way counts as inactive or inconclusive)
In short: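 Fluorescent phospholipid staining (LipidTOX Red) measured by automated microscopy in fixed HepG2 cells after 24 h treatment; nuclei counterstained with Hoechst 33342; amiodarone as reference inducer.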

[13] = biological target: Nuclear receptor subfamily 1 group I member 2 (Rattus norvegicus) (UniProt Q9R1A7); experiment: Rat pregnane X receptor (rPXR) activation by small molecules, qHTS assay (AID 1346983); details: rPXR luciferase reporter cells, One-Glo luminescence, 24 h; max activation: active compounds read high; also: nearly all actives have a fitted effect of over 20% in size; also: potency is read from the fitted curve at half-maximal effect
In short: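 Luminescent readout (One-Glo luciferase, 30 min room temperature) followed 24 hr compound treatment at 37 C of rPXR cells plated 2,000 per well and preincubated 5hr; qHTS format with compounds delivered in DMSO.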

[14] = biological target: Nuclear receptor subfamily 1 group I member 2 (Homo sapiens) (UniProt O75469); experiment: Human pregnane X receptor (PXR) activation by small molecules, qHTS assay (AID 1346985); also: nearly all actives have a fitted effect of over 40% in size; also: potency is read from the fitted curve at half-maximal effect
In short: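 DPX-2 cells (HepG2 co-transfected with a PXR response element and a CYP3A4-promoter luciferase construct) were seeded at 2,000 per well, rested 5 hr at 37C, then exposed to DMSO-dissolved compounds for 24 hr. Activation was read as luciferase luminescence.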

[15] = qHTS assay to identify small molecule antagonists of the estrogen receptor alpha (ER-alpha) signaling pathway using the BG1 cell line (AID 743080; calls by dose curve;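 also: BG1 cells stimulated with 17beta-estradiol alongside compound; nearly all actives have a fitted effect of over 25% in size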)
In short: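 After 5 days in phenol-red-free 10% charcoal-stripped FBS medium, BG1-Luc-4E2 cells were seeded, left 24 h at 37 C, co-treated with compounds and 17beta-estradiol for 21.5 h, then assayed for viability and luciferase.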

[16] = qHTS assay to identify small molecule that activate the aryl hydrocarbon receptor (AhR) signaling pathway - cell viability counter screen (AID 743086); also: nearly all actives have a fitted effect of over 45% in size; also: potency is read from the fitted curve at half-maximal effect
In short: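 Cytotoxicity counter screen: CellTiter-Fluor signal (30 min, 37 C) in 4000 HepG2 cells/well carrying the DRE-luciferase reporter, following 24 h compound exposure at 37 C.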

[17] = biological target: Nuclear receptor subfamily 1 group I member 2 (Homo sapiens) (UniProt O75469); experiment: CYP3A4 induction through human pregnane X receptor (PXR) by small molecules, qHTS assay (AID 1346984); also: nearly all actives have a fitted effect of over 40% in size; also: potency is read from the fitted curve at half-maximal effect
In short: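 DPX-2 reporter cells; 24h cpd, 37C; Luciferin-IPA 3uM final x3h; One-Glo 30 min RT; lumi read.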
% is scaled to controls: 0 for no effect and ±100 for the full control effect.

Aromatase (Homo sapiens), sequence (P11511 whole entry, looked up): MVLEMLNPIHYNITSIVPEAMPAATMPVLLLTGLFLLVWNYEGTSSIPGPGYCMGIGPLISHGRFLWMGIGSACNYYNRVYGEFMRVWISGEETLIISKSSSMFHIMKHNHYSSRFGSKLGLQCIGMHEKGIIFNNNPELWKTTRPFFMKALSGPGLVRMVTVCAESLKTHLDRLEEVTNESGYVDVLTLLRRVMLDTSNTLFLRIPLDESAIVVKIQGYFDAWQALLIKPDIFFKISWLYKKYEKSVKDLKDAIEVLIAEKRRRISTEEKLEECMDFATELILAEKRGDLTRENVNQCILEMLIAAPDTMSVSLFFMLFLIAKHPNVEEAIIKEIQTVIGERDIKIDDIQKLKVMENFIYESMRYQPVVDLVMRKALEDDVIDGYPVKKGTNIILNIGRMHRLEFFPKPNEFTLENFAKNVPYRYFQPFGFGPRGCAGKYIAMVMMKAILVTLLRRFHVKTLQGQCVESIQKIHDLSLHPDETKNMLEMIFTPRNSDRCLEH
Aryl hydrocarbon receptor (Homo sapiens), sequence (P35869 whole entry, looked up): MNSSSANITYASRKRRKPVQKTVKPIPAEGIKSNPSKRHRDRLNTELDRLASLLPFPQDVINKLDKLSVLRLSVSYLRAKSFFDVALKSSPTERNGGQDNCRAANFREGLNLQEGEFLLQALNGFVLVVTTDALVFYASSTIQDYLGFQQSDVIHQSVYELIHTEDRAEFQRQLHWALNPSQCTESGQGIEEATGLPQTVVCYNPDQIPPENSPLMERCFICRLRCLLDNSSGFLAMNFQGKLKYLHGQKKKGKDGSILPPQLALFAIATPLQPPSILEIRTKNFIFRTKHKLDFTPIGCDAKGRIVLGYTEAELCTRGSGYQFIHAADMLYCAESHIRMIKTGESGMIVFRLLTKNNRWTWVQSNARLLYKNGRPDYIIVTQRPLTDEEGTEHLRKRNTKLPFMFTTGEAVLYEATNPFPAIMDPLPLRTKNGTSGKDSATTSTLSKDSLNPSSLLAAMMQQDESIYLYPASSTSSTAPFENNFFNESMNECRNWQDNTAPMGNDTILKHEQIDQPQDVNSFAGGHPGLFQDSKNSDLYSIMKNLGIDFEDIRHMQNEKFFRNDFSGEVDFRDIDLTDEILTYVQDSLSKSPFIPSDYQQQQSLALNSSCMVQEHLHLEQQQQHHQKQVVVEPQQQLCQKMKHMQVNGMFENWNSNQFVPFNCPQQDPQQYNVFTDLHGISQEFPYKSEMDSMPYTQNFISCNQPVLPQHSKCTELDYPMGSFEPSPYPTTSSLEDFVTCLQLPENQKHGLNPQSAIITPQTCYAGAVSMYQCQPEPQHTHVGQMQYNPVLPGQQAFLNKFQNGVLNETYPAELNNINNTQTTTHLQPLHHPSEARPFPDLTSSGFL
Nuclear receptor subfamily 1 group I member 2 (Rattus norvegicus), sequence (Q9R1A7 whole entry, looked up): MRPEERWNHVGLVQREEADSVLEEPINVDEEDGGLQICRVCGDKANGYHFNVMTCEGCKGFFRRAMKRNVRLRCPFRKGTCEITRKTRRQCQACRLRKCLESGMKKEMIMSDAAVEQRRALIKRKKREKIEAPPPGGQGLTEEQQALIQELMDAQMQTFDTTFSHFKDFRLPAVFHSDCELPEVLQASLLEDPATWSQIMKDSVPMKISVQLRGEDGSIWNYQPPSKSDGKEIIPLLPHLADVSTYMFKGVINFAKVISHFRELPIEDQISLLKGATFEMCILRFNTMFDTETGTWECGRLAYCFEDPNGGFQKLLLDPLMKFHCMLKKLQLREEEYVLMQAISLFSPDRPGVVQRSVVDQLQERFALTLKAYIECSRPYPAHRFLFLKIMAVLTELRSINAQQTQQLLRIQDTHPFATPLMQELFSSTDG
Estrogen receptor (Homo sapiens), sequence (P03372 whole entry, looked up): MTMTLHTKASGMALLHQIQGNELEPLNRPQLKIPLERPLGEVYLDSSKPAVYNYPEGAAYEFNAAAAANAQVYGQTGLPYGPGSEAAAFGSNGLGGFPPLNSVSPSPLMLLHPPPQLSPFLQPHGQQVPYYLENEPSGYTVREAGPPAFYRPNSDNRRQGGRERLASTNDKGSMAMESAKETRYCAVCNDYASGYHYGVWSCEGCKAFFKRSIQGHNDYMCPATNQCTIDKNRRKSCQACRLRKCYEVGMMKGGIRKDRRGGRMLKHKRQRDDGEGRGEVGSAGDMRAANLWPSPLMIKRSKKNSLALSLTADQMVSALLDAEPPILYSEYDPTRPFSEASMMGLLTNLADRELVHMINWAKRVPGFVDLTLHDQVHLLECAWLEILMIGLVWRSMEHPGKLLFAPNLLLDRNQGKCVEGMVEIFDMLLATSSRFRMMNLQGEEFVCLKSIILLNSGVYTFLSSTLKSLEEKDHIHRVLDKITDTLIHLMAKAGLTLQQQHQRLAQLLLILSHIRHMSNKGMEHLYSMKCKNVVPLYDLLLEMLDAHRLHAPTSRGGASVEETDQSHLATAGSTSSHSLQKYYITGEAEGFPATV
Peroxisome proliferator-activated receptor gamma (Homo sapiens), sequence (P37231 whole entry, looked up): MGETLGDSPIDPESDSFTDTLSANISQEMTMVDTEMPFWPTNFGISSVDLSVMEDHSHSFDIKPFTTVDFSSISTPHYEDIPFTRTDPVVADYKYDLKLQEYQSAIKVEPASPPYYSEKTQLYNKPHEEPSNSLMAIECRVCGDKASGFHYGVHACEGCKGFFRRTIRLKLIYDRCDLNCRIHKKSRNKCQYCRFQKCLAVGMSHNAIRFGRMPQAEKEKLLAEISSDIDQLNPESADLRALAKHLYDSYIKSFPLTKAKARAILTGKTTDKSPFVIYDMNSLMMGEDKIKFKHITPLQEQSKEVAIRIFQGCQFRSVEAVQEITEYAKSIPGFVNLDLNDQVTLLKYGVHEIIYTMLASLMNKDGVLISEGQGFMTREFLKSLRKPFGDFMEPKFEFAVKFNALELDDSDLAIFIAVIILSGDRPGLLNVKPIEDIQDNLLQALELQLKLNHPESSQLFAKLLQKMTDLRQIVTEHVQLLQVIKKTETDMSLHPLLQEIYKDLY

NC(=O)Oc1ccc(Cc2ccccc2)cc1
active: Potency [6] 26.8 µM [activator] | Potency [7] 21.1 µM
inactive: Potency [1] | Potency [2] | Potency [3] | Potency [4] | Potency [5] | Potency [8] | Potency (Aromatase (Homo sapiens)) | Potency [9] | Potency [10] | Potency [11] | Potency [12] | max activation [13] -0.809% | Potency [14]

C=CCN1CCCC1CNC(=O)c1cc(S(N)(=O)=O)cc(OC)c1OC (configuration not stated)
active: Potency [17] 14.1 µM
inactive: Potency [1] | Potency [2] | Potency [3] | Potency [4] | Potency [5] | Potency [6] | Potency [7] | Potency [15] | Potency [8] | Potency (Aromatase (Homo sapiens)) | Potency [9] | Potency [10] | Potency [16] | Potency [11] | Potency [12] | max activation [13] -5.9%

Cc1ccccc1OCC(O)CNCCOc1ccc(C(N)=O)cc1 (configuration not stated)
inactive: Potency [5] | Potency [8] | Potency (Aromatase (Homo sapiens)) | Potency [9] | Potency [10] | Potency [11] | Potency [12] | max activation [13] -2.29% | Potency [17] | Potency [14]

CC1CCC(NC(=O)N(CCCl)N=O)CC1 (configuration not stated)
active: Potency [7] 26.6 µM | Potency [13] 5.01 µM
inactive: Potency [1] | Potency [2] | Potency [3] | Potency [4] | Potency [5] | Potency [6] | Potency [8] | Potency (Aromatase (Homo sapiens)) | Potency [9] | Potency [16] | Potency [11] | Potency [12] | Potency [17]

CC(C)C(=O)OCC(=O)[C@@]12O[C@H](C3CCCCC3)O[C@@H]1C[C@H]1[C@@H]3CCC4=CC(=O)C=C[C@]4(C)[C@H]3[C@@H](O)C[C@@]12C
active: Potency [1] 18.8 µM | Potency [2] 10.6 µM | Potency [4] 21.3 µM [inconclusive] | Potency [13] 7.94 µM | Potency [14] 0.631 µM
inactive: Potency [3] | Potency [5] | Potency [6] | Potency [8] | Potency (Aromatase (Homo sapiens)) | Potency [9] | Potency [10] | Potency [16] | Potency [11] | Potency [12]

COC(=O)[C@H]1[C@H]2C[C@@H]3c4[nH]c5cc(OC)ccc5c4CCN3C[C@H]2C[C@@H](OC(=O)/C=C/c2cc(OC)c(OC)c(OC)c2)[C@@H]1OC
inactive: Potency [1] | Potency [3] | Potency [4] | Potency [5] | Potency [6] | Potency [7] | Potency [15] | Potency [8] | Potency (Aromatase (Homo sapiens)) | Potency [9] | Potency [16] | Potency [11] | Potency [12] | max activation [13] -2.27% | Potency [14]

CC1(C)C(\C=C/C=C\C=C/C=C2/N(CCCCS(=O)(=O)O)c3ccc4ccccc4c3C2(C)C)=[N+](CCCCS(=O)(=O)[O-])c2ccc3ccccc3c21
active: Potency [1] 15 µM | Potency [2] 0.841 µM
inactive: Potency [3] | Potency [5] | Potency [6] | Potency [7] | Potency (Aromatase (Homo sapiens)) | Potency [10] | Potency [11] | Potency [12] | Potency [17] | Potency [14]

CC[C@@H](C(=O)[C@@H](C)[C@@H](O)[C@H](C)[C@@H]1O[C@@H]([C@@H](CC)C(=O)O)CC[C@@H]1C)[C@H]1O[C@]2(C=C[C@@H](O)[C@]3(CC[C@@](C)([C@H]4CC[C@](O)(CC)[C@H](C)O4)O3)O2)[C@H](C)C[C@@H]1C
inactive: Potency (Aromatase (Homo sapiens)) | Potency [9] | Potency [10] | Potency [16] | Potency [12] | max activation [13] -12.1% | Potency [14]
active: Potency [1] 0.668 µM | Potency [2] 0.668 µM

O=C(/C=C/c1cccc(F)c1)NC1CC1
inactive: Potency [1] | Potency [2] | Potency [3] | Potency [5] | Potency [8] | Potency (Aromatase (Homo sapiens)) | Potency [9] | Potency [10] | Potency [16] | Potency [11] | Potency [12] | Potency [17]
active: Potency [14] 10 µM

CC(=O)O[C@H]1C(=O)[C@@]2(C)[C@H]([C@H](OC(=O)c3ccccc3)[C@]3(O)C[C@H](OC(=O)[C@H](O)[C@@H](NC(=O)c4ccccc4)c4ccccc4)C(C)=C1C3(C)C)[C@]1(OC(C)=O)CO[C@@H]1C[C@@H]2O
inactive: Potency [3] | Potency [4] | Potency [5] | Potency [6] | Potency (Aromatase (Homo sapiens)) | Potency [10] | Potency [11] | Potency [12]
active: Potency [1] 0.266 µM | Potency [2] 0.133 µM | Potency [9] 6.68 µM | Potency [17] 6.31 µM | Potency [14] 15.8 µM

CC[C@@H]1/C=C(\C)C[C@H](C)C[C@H](OC)[C@H]2O[C@@](O)(C(=O)C(=O)N3CCCC[C@H]3C(=O)O[C@H](/C(C)=C/[C@@H]3CC[C@@H](Cl)[C@H](OC)C3)[C@H](C)[C@@H](O)CC1=O)[C@H](C)C[C@@H]2OC
inactive: Potency [3] | Potency [5] | Potency [8] | Potency (Aromatase (Homo sapiens)) | Potency [9] | Potency [10] | Potency [16] | Potency [11] | Potency [12] | max activation [13] -6.11% | Potency [14]

O=C1/C(=C\c2cccs2)CCC/C1=C\c1cccs1
active: Potency [7] 26.6 µM | Potency [10] 23.7 µM | Potency [16] 11.9 µM | Potency [13] 7.08 µM
inactive: Potency [1] | Potency [3] | Potency [5] | Potency [8] | Potency (Aromatase (Homo sapiens)) | Potency [12]

O=C(O)COc1ccc(CCNS(=O)(=O)c2ccccc2)s1
inactive: Potency [1] | Potency [2] | Potency [3] | Potency [4] | Potency [5] | Potency [6] | Potency [7] | Potency [15] | Potency [8] | Potency (Aromatase (Homo sapiens)) | Potency [9] | Potency [10] | Potency [16] | Potency [11] | Potency [12] | Potency [17] | Potency [14]
